Test [1] concerns the target Death-associated protein kinase 1 (Homo sapiens) (UniProt P53355). The following applies: at 1 µM.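 Note: each value is a mean inhibition figure.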
In test [2] the target is T1, Serine/threonine-protein kinase DCLK2 (Homo sapiens) (UniProt Q8N568).
T1 sequence (whole entry): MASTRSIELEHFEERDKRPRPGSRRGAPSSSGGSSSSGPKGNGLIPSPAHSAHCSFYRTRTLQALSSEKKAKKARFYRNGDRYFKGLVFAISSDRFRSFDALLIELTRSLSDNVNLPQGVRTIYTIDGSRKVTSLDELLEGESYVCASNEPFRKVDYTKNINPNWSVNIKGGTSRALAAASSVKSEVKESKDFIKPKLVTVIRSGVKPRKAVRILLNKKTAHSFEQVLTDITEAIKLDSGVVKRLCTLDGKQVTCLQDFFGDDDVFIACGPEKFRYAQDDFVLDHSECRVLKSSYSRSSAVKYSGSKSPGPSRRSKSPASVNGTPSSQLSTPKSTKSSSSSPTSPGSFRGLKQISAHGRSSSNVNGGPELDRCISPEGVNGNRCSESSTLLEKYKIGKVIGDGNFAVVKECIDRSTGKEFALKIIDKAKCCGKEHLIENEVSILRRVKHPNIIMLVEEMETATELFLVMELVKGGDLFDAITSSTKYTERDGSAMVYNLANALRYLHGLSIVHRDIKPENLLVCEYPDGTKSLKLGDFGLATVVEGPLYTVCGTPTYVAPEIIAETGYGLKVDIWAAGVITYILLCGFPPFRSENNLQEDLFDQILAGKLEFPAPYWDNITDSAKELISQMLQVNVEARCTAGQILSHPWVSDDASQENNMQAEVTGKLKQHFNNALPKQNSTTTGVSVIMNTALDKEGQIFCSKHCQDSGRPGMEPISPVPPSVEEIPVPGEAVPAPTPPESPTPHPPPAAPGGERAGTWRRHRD
The conditions noted are these: at 0.1 µM.

For test [3], the target named is T1, Serine/threonine-protein kinase DCLK2 (Homo sapiens). The following applies: at 1 µM.
For test [4], the target named is MAP kinase-activated protein kinase 2 (Homo sapiens) (UniProt P49137). The conditions noted are these: at 0.1 µM.
MAP kinase-activated protein kinase 2 (Homo sapiens), sequence (P49137 whole entry, looked up): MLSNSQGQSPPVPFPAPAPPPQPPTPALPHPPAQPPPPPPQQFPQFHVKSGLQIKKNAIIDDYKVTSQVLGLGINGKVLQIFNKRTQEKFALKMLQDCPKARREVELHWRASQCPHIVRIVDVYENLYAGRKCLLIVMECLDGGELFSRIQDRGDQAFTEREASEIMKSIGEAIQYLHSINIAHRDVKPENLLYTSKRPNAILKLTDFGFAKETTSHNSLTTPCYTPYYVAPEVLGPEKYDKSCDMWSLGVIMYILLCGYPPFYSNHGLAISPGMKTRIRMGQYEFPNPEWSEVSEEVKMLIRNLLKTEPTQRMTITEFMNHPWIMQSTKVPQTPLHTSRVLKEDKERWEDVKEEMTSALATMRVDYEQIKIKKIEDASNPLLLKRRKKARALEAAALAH
For test [5] the target is unchanged. The following applies: at 1 µM.
For test [6], the target named is MAP kinase-activated protein kinase 3 (Homo sapiens) (UniProt Q16644). The following applies: at 0.1 µM.
MAP kinase-activated protein kinase 3 (Homo sapiens), sequence (Q16644 whole entry, looked up): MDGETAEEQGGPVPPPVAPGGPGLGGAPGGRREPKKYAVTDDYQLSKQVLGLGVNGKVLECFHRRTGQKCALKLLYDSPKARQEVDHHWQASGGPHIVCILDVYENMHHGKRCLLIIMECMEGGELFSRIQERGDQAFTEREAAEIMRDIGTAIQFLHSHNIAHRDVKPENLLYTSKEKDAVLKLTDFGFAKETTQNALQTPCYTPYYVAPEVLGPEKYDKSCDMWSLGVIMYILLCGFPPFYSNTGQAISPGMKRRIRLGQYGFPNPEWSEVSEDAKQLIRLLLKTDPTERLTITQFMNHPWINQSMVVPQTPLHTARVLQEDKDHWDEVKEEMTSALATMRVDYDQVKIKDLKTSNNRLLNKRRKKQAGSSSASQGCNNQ
The target is the same in test [7]. The following applies: at 1 µM.
Test [8] has as its target Serine/threonine-protein kinase MARK1 (Homo sapiens) (UniProt Q9P0L2). The following applies: at 0.1 µM.
For test [9] the target is unchanged. The following applies: at 1 µM.
Test [10] deals with MAP/microtubule affinity-regulating kinase 3 (Homo sapiens) (UniProt P27448). The conditions noted are these: at 0.1 µM.
MAP/microtubule affinity-regulating kinase 3 (Homo sapiens), sequence (P27448 whole entry, looked up): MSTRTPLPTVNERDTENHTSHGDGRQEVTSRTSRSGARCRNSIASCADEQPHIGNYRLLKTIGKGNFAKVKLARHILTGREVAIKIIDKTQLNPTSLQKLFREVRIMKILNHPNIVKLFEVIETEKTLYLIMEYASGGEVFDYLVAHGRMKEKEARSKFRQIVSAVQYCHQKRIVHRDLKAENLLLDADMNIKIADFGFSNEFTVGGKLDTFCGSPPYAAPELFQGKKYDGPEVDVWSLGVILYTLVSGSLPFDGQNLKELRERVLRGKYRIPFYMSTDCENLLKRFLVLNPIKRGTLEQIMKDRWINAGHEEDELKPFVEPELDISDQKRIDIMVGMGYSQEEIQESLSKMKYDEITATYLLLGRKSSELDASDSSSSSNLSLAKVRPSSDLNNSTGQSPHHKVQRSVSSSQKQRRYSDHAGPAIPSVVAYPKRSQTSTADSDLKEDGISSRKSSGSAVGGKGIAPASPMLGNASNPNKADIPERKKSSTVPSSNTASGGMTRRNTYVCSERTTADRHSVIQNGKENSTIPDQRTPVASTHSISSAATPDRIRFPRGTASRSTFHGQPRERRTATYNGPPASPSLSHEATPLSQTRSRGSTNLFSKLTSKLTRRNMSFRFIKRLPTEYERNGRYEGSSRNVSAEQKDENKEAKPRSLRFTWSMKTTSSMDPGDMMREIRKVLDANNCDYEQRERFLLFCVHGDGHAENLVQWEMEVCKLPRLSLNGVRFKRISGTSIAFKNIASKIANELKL
The target is the same in test [11]. The following applies: at 1 µM.
Test [12] deals with T2, MAP/microtubule affinity-regulating kinase 4 (Homo sapiens) (UniProt Q96L34).
T2 sequence (whole entry): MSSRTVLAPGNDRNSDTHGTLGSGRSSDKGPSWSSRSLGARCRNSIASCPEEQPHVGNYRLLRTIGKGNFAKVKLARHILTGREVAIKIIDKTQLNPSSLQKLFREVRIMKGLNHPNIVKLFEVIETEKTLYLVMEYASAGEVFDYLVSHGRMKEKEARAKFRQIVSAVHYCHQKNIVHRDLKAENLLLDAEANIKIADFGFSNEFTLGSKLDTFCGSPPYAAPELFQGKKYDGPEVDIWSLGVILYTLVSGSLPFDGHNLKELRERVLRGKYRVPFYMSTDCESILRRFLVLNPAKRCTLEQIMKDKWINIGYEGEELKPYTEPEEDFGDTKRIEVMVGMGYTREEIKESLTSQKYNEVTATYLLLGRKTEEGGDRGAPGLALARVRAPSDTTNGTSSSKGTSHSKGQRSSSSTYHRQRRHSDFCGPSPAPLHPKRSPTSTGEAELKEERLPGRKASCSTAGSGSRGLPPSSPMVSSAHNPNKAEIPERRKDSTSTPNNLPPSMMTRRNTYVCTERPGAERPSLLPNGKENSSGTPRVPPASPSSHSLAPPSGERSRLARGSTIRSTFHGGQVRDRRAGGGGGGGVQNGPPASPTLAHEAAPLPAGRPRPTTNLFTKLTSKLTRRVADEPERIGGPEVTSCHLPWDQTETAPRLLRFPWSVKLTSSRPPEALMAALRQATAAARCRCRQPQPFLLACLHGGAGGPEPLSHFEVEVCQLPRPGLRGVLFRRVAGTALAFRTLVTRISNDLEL
The conditions noted are these: at 0.1 µM.

Test [13] concerns the target T2, MAP/microtubule affinity-regulating kinase 4 (Homo sapiens). The conditions noted are these: at 1 µM.
For test [14], the target named is Maternal embryonic leucine zipper kinase (Homo sapiens) (UniProt Q14680). The following applies: at 0.1 µM.
Maternal embryonic leucine zipper kinase (Homo sapiens), sequence (Q14680 whole entry, looked up): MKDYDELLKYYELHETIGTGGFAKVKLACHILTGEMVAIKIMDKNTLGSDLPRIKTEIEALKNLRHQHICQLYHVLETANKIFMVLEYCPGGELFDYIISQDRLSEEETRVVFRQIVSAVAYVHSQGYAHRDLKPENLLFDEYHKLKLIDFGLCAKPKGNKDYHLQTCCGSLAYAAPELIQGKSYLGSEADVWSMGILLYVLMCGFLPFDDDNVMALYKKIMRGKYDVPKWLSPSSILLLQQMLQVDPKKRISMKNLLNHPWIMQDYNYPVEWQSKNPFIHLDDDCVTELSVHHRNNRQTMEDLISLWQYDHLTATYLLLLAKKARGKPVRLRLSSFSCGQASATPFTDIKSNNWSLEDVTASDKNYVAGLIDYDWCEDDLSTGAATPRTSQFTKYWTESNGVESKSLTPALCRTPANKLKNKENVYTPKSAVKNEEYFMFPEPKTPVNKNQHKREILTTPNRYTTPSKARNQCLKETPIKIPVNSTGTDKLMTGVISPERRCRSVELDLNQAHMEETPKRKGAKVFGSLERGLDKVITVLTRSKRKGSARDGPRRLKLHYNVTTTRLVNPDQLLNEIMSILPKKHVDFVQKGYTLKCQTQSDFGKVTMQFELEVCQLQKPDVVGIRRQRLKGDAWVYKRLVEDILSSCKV
The target is the same in test [15]. The conditions noted are these: at 1 µM.
Test [16] has as its target MAP kinase-interacting serine/threonine-protein kinase 1 (Homo sapiens) (UniProt Q9BUB5). The following applies: at 0.1 µM.
The target is the same in test [17]. The conditions noted are these: at 1 µM.
Test [18] addresses MAP kinase-interacting serine/threonine-protein kinase 2 (Homo sapiens) (UniProt Q9HBH9). The following applies: at 0.1 µM.
The target is the same in test [19]. The conditions noted are these: at 1 µM.
Test [20] concerns the target Serine/threonine-protein kinase MARK2 (Homo sapiens) (UniProt Q7KZI7). The conditions noted are these: at 0.1 µM.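 Note: mean percent inhibition of PAR-1Balpha kinase activity, reported from the GSK PKIS screen.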

MAP kinase-interacting serine/threonine-protein kinase 1 (Homo sapiens), sequence (Q9BUB5 whole entry, looked up): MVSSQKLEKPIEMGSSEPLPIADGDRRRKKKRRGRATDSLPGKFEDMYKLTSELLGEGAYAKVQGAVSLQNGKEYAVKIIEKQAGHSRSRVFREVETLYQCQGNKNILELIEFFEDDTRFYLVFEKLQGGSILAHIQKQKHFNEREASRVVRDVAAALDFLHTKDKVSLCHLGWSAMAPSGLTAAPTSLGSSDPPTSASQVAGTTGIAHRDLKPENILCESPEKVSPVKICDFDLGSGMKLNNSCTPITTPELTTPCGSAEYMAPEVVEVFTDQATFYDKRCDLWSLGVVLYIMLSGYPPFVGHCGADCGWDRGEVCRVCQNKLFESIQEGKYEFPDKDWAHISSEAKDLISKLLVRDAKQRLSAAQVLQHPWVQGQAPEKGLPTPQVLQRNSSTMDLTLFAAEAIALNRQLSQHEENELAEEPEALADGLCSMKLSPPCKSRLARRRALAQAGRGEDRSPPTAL
Death-associated protein kinase 1 (Homo sapiens), sequence (P53355 whole entry, looked up): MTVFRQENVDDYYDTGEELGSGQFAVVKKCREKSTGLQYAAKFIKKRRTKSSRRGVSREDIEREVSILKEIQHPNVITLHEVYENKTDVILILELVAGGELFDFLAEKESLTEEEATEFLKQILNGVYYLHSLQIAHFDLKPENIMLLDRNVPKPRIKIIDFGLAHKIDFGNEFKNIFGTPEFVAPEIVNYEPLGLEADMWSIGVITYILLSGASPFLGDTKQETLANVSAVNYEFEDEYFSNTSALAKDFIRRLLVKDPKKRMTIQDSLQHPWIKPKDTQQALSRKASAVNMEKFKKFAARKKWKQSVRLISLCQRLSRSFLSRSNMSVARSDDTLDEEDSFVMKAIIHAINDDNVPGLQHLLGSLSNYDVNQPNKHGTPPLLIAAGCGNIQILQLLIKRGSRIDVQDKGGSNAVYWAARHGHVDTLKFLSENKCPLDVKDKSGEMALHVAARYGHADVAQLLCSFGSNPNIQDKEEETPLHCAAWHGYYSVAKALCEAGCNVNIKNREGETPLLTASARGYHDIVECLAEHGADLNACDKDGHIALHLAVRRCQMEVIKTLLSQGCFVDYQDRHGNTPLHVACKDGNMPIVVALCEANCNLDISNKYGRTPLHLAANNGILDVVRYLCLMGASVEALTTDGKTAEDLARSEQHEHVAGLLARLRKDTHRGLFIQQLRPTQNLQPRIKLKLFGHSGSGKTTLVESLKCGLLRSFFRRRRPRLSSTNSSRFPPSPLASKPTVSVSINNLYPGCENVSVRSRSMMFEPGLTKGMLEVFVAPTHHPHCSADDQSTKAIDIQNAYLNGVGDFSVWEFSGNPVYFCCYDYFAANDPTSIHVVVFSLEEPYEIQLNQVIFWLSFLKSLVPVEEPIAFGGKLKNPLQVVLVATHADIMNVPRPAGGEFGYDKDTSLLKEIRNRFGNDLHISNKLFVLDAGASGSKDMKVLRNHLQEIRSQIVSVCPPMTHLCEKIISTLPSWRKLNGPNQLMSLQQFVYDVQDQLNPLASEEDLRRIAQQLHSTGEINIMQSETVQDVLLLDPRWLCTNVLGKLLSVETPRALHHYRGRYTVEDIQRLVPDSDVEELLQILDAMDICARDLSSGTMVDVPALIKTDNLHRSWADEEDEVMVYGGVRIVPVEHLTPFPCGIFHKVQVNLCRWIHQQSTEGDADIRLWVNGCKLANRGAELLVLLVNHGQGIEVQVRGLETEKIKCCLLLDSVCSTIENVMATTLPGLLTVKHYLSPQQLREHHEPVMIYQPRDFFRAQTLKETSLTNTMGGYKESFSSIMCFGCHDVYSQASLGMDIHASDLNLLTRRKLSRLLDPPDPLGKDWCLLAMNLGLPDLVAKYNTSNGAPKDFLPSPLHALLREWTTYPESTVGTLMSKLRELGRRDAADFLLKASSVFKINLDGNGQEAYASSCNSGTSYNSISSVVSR
Serine/threonine-protein kinase MARK2 (Homo sapiens), sequence (Q7KZI7 whole entry): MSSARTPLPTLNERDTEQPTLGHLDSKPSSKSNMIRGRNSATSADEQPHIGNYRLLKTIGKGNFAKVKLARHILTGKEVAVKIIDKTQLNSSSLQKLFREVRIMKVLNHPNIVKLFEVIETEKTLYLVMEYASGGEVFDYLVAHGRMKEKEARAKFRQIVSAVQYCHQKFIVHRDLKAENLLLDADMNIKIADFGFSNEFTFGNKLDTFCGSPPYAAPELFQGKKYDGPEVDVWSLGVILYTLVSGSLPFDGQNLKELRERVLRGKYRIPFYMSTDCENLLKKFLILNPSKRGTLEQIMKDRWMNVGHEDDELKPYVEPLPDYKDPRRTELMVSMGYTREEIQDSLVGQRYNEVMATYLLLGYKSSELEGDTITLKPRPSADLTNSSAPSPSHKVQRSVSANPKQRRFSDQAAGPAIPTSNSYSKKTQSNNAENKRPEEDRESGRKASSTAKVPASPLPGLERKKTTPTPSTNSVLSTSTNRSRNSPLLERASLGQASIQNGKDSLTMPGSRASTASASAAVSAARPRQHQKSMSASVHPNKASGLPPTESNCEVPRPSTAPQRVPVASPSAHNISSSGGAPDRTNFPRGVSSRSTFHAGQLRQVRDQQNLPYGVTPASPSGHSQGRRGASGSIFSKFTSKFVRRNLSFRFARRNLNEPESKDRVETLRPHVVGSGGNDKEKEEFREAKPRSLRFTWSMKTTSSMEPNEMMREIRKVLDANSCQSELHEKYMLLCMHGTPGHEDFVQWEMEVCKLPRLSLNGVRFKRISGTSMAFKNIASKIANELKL

In general, inhibition refers to the drop in the measured response relative to a control, in per cent. For the compound `CNC(=O)c1cc(-c2ccc(F)cc2)cc(-c2ccc(S(=O)(=O)N3CCCC3)cc2)c1N`, the inhibition was 9.63% in test [1]; -1.53% in test [2]; -0.01% in [3]; 4.47% in test [4]; 5.35% in test [5]; 7.55% in test [6]. Moreover, the inhibition in [7] turned out to be 9.54%; in test [8], 2.14%; in test [9], 3.58%; in test [10], 1.73%; in test [11], 2.91%; in [12] it was 0.61%. Also, the inhibition is 1.19% in [13]; 4.19% in test [14]; 3.17% in test [15]; 0.63% in [16]; 0.76% in test [17]; -0.84% in test [18]. Also, the inhibition is -0.59% in test [19] and 2.35% in test [20].
With `Fc1ccc(-c2nn3ccccc3c2-c2ccncc2)cc1`, the inhibition was 0.99% in test [1]; 1.01% in [2]; -2.66% in test [3]; 0.22% in [4]; 0% in test [5]; 14.4% in [6]. Further, the inhibition in [7] is 28.4%; in [8], 1.76%; in [9] it was 2.2%; in [10], 1%; in test [11] it was -0.24%; in [12] it was 0.11%. Further, the inhibition in [13] is -0.34%; in [14] it was 3.07%; in [15] it was 6.94%; in [16], 0.31%; in test [17], 3.36%; in test [18], -0.39%. In addition, the inhibition in test [19] was 3.58%; in test [20] it was -0.63%.
`CN1CCC(n2cnc(-c3ccc(F)cc3)c2-c2ccnc(N)n2)CC1`: the inhibition in [1] amounted to 2.09%; in test [2], 0.59%; in test [3] it was 1.94%; in test [4], 0.99%; in test [5] it was 0.33%; in test [6], 17.1%. Moreover, the inhibition in test [7] was determined as 33.5%; in test [8] it was 1.8%; in test [9], 6.88%; in [10] it was 0.93%; in [11], 6.18%; in test [12], 0.14%. Moreover, the inhibition in test [13] was determined as 0.48%; in [14], 2.15%; in [15], 12.9%; in test [16], 8.32%; in test [17], 41.2%; in [18] it was 3.66%. Also, the inhibition in test [19] was 16.9%; in test [20] it was -1.15%.
`COc1cccc(-n2ncc3c(N/N=C/c4ccc(F)cc4)ncnc32)c1`: the inhibition in test [1] was 5.45%; in [2] it was 1.07%; in test [3] it was 0.2%; in [4] it was 1.96%; in [5], 2.72%; in test [6] it was 3.14%. Further, the inhibition in test [7] was found to be 3.2%; in test [8], 3.33%; in test [9], 5.14%; in [10], 4.91%; in test [11], 6.87%; in [12], 1.23%. Further, the inhibition in test [13] turned out to be 2.4%; in test [14], 2.6%; in test [15], 5.51%; in test [16], 4.58%; in test [17], 17.5%; in [18], 4.13%. Besides, the inhibition in test [19] was 13.3%; in [20] it was 1.91%.
Regarding `CN1CCC(n2cnc(-c3ccc(F)cc3)c2-c2ccnc(Nc3ccccc3)n2)CC1`, the inhibition in test [1] was 2.54%; in [2], 0.09%; in test [3] it was -4.09%; in test [4] it was 1%; in [5], 0.41%; in test [6], 34.8%. Besides, the inhibition in test [7] was 36.9%; in test [8], 1.99%; in test [9], 4.86%; in test [10] it was 3.17%; in test [11], 2.89%; in test [12] it was 0.39%. Also, the inhibition in test [13] was found to be 0.51%; in test [14], 1.63%; in test [15], 3.22%; in test [16] it was 1.8%; in test [17], 11.4%; in test [18], 1.79%. Also, the results for the inhibition in test [19] and in test [20] were 4.18% and 0.89%, respectively.
For the compound `COc1ccc2[nH]c3c4[nH]c5ccc(OC)cc5c4c4c(c3c2c1)C(=O)NC4=O`, the inhibition was 24.8% in [1]; 1.24% in test [2]; 2.81% in test [3]; 2.61% in test [4]; 5.29% in test [5]; 5.01% in [6]. Besides, the inhibition amounted to 6.04% in test [7]; 7.99% in [8]; 38.8% in test [9]; 3.92% in [10]; 33.5% in test [11]; 3.93% in [12]. Besides, the inhibition stood at 15.9% in [13]; 22.3% in [14]; 77.6% in [15]; 6.39% in test [16]; 11.5% in test [17]; 8.34% in [18]. Also, the inhibition is 18.1% in test [19] and 1.57% in test [20].
For `COc1cc(Nc2nccc(Nc3ccc4c(C)n[nH]c4c3)n2)cc(OC)c1OC`, the inhibition in test [1] is 2.65%; in [2] it was -0.29%; in test [3], 2.5%; in [4], 0.91%; in test [5], 0.86%; in [6] it was 1.05%. In addition, the inhibition stood at 1.36% in test [7]; 2.59% in [8]; 8.82% in test [9]; 3.33% in test [10]; 9.39% in test [11]; 1.78% in test [12]. For the same compound, the inhibition in test [13] was determined as 8%; in [14], 3.21%; in test [15] it was 8.73%; in test [16], 2.01%; in [17], 13.5%; in test [18], 2.68%. The inhibition in test [19] stood at 19.2%; in test [20] it was 1.57%.

The record behind these values is ChEMBL document CHEMBL1961873, “Compounds: GSK PKIS; Assays: Nanosyn kinase panel” (2012).
